Experiment [1] is described as follows: ATG_NFI_CIS: Attagene CIS-FACTORIAL HepG2 Assay for human Nuclear Factor I (NFI) (AID 2282989). The following applies: HepG2 cis-regulatory reporter, NFI response element transcription; actives raise or lower the signal. A digest of the protocol: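 Read-out: reporter mRNA via RT-PCR plus capillary electrophoresis with fluorescence detection. Transiently transfected HepG2 (endogenous TF activity on cis promoters), 24 h compound exposure; gain or loss of signal fitted against DMSO.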

The target in experiment [2] is Myc proto-oncogene protein (Homo sapiens) (UniProt P01106). Kind of experiment: ATG_Myc_CIS: Attagene CIS-FACTORIAL HepG2 Assay for human Myelocytomatosis (Myc) Proto-Oncogene Transcription Factor (AID 2282990). Particulars: HepG2, Attagene cis-reporter transcription factor activity; actives raise or lower the signal. A digest of the protocol: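 After 24 h chemical treatment of HepG2 cells carrying multiplexed cis-regulated reporter constructs, reporter transcripts quantified by RT-PCR and capillary electrophoresis of fluorescent fragments. Gain or loss fitted against DMSO baseline.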

Experiment [3] can be described thus: ATG_NRF2_ARE_CIS: Attagene CIS-FACTORIAL HepG2 Assay for human Nuclear Factor Erythroid 2 Related Factor 2 (NFR2) response to Antioxidant Response Elements (ARE) (AID 2282992).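 For AC50: reporter mRNA level measured by RT-PCR and capillary electrophoresis fluorescence.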 The following applies: HepG2 Attagene ARE/NRF2 reporter, transcription factor activity; actives raise or lower the signal. The gist of the method:
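Fluorescence intensity of reporter-specific cDNA fragments, separated by capillary electrophoresis, reflects mRNA induction in transfected HepG2 cells at 24 h. Activity is fitted bidirectionally, DMSO serving as baseline.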

Experiment [4] in a line: ATG_Oct_MLP_CIS: Attagene CIS-FACTORIAL HepG2 Assay for human Octamer-Binding Transcription Factor (Oct) (AID 2282993). Particulars: HepG2 Attagene cis-factorial Oct reporter, mRNA; actives raise or lower the signal. The gist of the method:
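Read-out: reporter mRNA via RT-PCR plus capillary electrophoresis of 6-FAM-labelled fragments. Transiently transfected HepG2, 24 h exposure, endogenous TF activity on cis elements. Gain or loss of signal fitted relative to DMSO.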

The target of experiment [5] is Cellular tumor antigen p53 (Homo sapiens) (UniProt P04637). Kind of experiment: ATG_p53_CIS: Attagene CIS-FACTORIAL HepG2 Assay for human p53 Transcription Factor (AID 2282994). Particulars: HepG2 p53 cis-element reporter, Attagene mRNA; actives raise or lower the signal. A digest of the protocol: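 Transiently transfected HepG2 (multiple cis reporter transcription units); exposure 24 h; reporter RNA via RT-PCR, 6-FAM extension, 2 h HpaI digest at 37 C, CE detection; DMSO baseline.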

The nature of experiment [6]: BSK_3C_uPAR: BioMAP Diversity Plus: 3C Assay for Urokinase-type plasminogen activator receptor (uPAR) Biomarker Activity (AID 2282998). Particulars: BioMAP 3C HUVEC, uPAR biomarker ELISA; actives raise or lower the signal. The gist of the method:
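HUVEC primary cells; 24 h post-dose; uPAR by ELISA; gain or loss of signal fitted bidirectionally vs DMSO baseline.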

The nature of experiment [7]: BSK_3C_VCAM1: BioMAP Diversity Plus: 3C Assay for Vascular cell adhesion molecule 1 (VCAM1) Biomarker Activity (AID 2282999). Particulars: BioMAP 3C HUVEC, VCAM1 ELISA, cytokine-stimulated; actives raise or lower the signal. A digest of the protocol:
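Activity fitted in both directions relative to DMSO, with ELISA measurement of the surface marker on primary HUVEC (3C) at 24 h post-treatment; parallel SRB staining (0.1% SRB, TCA-fixed, 560 nm) flagged overt cytotoxicity.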

Experiment [8] can be described thus: BSK_4H_Eotaxin3: BioMAP Diversity Plus: 4H Assay for Eotaxin 3 Biomarker Activity (AID 2283000).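 For outcome: CCL26 protein level quantified by ELISA in parallel with SRB cytotoxicity check.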 The following applies: primary human endothelial cells (HUVEC); actives raise or lower the signal. A digest of the protocol:
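Human umbilical vein endothelial cells (BSK_4H system) dosed with test chemical; Eotaxin-3 (CCL26) measured by ELISA 24 h after dosing. Bidirectional curve fitting relative to DMSO negative control as baseline.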

In experiment [9] the target is human Peroxisome Proliferator-activated Receptor alpha (PPARa), PPARA (gene 5465) (UniProt Q07869). Kind of experiment: ATG_PPARa_TRANS: Attagene TRANS-FACTORIAL HepG2 Assay for human Peroxisome Proliferator-activated Receptor alpha (PPARa) (AID 2283001; active = hit-call score of the fitted dose curve at least 0.9, where 1 is the maximum). The gist of the method:
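Reporter transcripts quantified by RT-PCR plus capillary electrophoresis after 24 h treatment, fitted upward relative to DMSO. Cells: human HepG2 transiently carrying multiple GAL4-UAS reporter units driven by NR-Gal4 chimeras.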

The target of experiment [10] is human Peroxisome Proliferator-activated Receptor delta (PPARd), PPARD (gene 5467) (UniProt Q03181). Put plainly: ATG_PPARd_TRANS: Attagene TRANS-FACTORIAL HepG2 Assay for human Peroxisome Proliferator-activated Receptor delta (PPARd) (AID 2283002; active = hit-call score of the fitted dose curve at least 0.9, where 1 is the maximum). The gist of the method:
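Read-out is induced reporter mRNA, quantified by RT-PCR with fluorescent labelling and capillary electrophoresis after 24 h dosing. Cells are HepG2 transiently carrying multiple GAL4-UAS reporter units driven by exogenous NR-GAL4 chimeras; DMSO serves as baseline.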

Read-out in experiment [11]: Intercellular Adhesion Molecule 1 (ICAM1), ICAM1 (gene 3383)
Put plainly: BSK_3C_ICAM1: BioMAP Diversity Plus: 3C Assay for Intercellular Adhesion Molecule 1 (ICAM1) Biomarker Activity (AID 2283003). The following applies: primary human endothelial cells (HUVEC); actives raise or lower the signal. A digest of the protocol: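 ELISA readout of ICAM1 in human umbilical vein endothelial cells in the 3C system, taken 24 h post-dose. Gain or loss of signal versus DMSO was fitted in both directions, with SRB total-protein staining run in parallel.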

Experiment [12] concerns the target Retinoic acid receptor alpha (Homo sapiens) (UniProt P10276). Put plainly: ATG_RARa_TRANS: Attagene TRANS-FACTORIAL HepG2 Assay for human Retinoic Acid Receptor alpha (RARa) (AID 2283005; active = hit-call score of the fitted dose curve at least 0.9, where 1 is the maximum). The gist of the method:
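Reporter transcripts, measured by RT-PCR with fluorescent labeling and capillary electrophoresis after 24 h dosing, reflect activity of an exogenous human RARa–GAL4 fusion in transiently transfected HepG2. Fitted for increase relative to DMSO.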

Experiment [13] can be described thus: BSK_3C_Proliferation: Cell Proliferation Assessment in the BioMAP Diversity Plus: 3C Assay (AID 2283006).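 For AC50: potency may reflect either rise or fall in cell number versus DMSO.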 Particulars: primary human endothelial cells (HUVEC). The gist of the method:
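Proliferation as total protein: sulforhodamine B (0.1%) stain of TCA-fixed subconfluent human umbilical vein endothelial cells, absorbance 560 nm, 48 h after dosing. Activity fitted in both directions against DMSO baseline.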

Experiment [14] deals with Nuclear receptor subfamily 1 group I member 2 (Homo sapiens) (UniProt O75469). Put plainly: ATG_PXR_TRANS: Attagene TRANS-FACTORIAL HepG2 Assay for human Pregnane X Receptor (PXR) (AID 2283008; active = hit-call score of the fitted dose curve at least 0.9, where 1 is the maximum). A digest of the protocol: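 Transient HepG2 transfectants carrying multiplexed reporter transcription units; PXR activity read through a Gal4 chimera. 24 h exposure. RT-PCR/CE fluorescence; upward curve fit referenced to DMSO.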

For experiment [15], the target named is human Retinoic Acid Receptor gamma (RARg), RARG (gene 5916) (UniProt P13631). Put plainly: ATG_RARg_TRANS: Attagene TRANS-FACTORIAL HepG2 Assay for human Retinoic Acid Receptor gamma (RARg) (AID 2283009; active = hit-call score of the fitted dose curve at least 0.9, where 1 is the maximum). The gist of the method:
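Transactivation of exogenous RARg-Gal4 fusion measured as reporter transcript induction after 24 h in transfected HepG2 cells. RNA reverse-transcribed, amplified, fluorescently labeled and resolved by capillary electrophoresis; increase relative to DMSO.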

Experiment [16] concerns the target human RAR-related Orphan Receptor beta (RORb), RORB (gene 6096) (UniProt Q92753). Kind of experiment: ATG_RORb_TRANS: Attagene TRANS-FACTORIAL HepG2 Assay for human RAR-related Orphan Receptor beta (RORb) (AID 2283010; active = hit-call score of the fitted dose curve at least 0.9, where 1 is the maximum). The gist of the method:
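Read-out is reporter mRNA induction, quantified by RT-PCR with fluorescent capillary electrophoresis, 24 h post-dose in transiently transfected HepG2 expressing exogenous NR-Gal4 chimera. Activity fitted upward versus DMSO.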

Experiment [17] concerns the target Peroxisome proliferator-activated receptor gamma (Homo sapiens) (UniProt P37231). Kind of experiment: ATG_PPARg_TRANS: Attagene TRANS-FACTORIAL HepG2 Assay for human Peroxisome Proliferator-activated Receptor-gamma (PPARg) (AID 2283007; active = hit-call score of the fitted dose curve at least 0.9, where 1 is the maximum). The gist of the method:
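Human hepatoma HepG2, transient MRTU transfection, 24 h treatment. mRNA reporter signal by RT-PCR plus capillary electrophoresis, fluorescence detection; fitted for increase over DMSO negative control.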

Experiment [18] concerns the target human Retinoic Acid Receptor beta (RARb), RARB (gene 5915) (UniProt P10826). Put plainly: ATG_RARb_TRANS: Attagene TRANS-FACTORIAL HepG2 Assay for human Retinoic Acid Receptor beta (AID 2283004; active = hit-call score of the fitted dose curve at least 0.9, where 1 is the maximum). A digest of the protocol: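 Induction of reporter mRNA from a chimeric RARb-Gal4 construct was measured by RT-PCR, FAM labelling, HpaI digestion and capillary electrophoresis. Measurements followed 24 h compound treatment of transiently transfected human HepG2 liver cells, with DMSO as baseline.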

Experiment [19] has as its target human RAR-related Orphan Receptor gamma (RORg), RORC (gene 6097) (UniProt P51449). Kind of experiment: ATG_RORg_TRANS: Attagene TRANS-FACTORIAL HepG2 Assay for human RAR-related Orphan Receptor gamma (RORg) (AID 2283011; active = hit-call score of the fitted dose curve at least 0.9, where 1 is the maximum). A digest of the protocol:
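Reporter transcripts from a transfected RORg-GAL4 chimera in HepG2 cells were quantified 24 h after dosing by RT-PCR, 6-FAM labelling, HpaI digestion and capillary electrophoresis; increases over DMSO baseline were fitted.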

Several values for one entry are separate records, joined by “and”; a condition that tells them apart may be missing. Identical values can stand only once. Records with an inconclusive call do not appear. Activity calls are given as the source filed them. Rule for the calls, unless noted: active = hit-call score of the fitted dose curve at least 0.9, where 1 is the maximum; inactive = score below 0.9.

Data on 4 molecules can be found in PubChem BioAssay (EPA / NIEHS).

Nuclear receptor subfamily 1 group I member 2 (Homo sapiens), sequence (O75469 whole entry, looked up, the tested form may be a part): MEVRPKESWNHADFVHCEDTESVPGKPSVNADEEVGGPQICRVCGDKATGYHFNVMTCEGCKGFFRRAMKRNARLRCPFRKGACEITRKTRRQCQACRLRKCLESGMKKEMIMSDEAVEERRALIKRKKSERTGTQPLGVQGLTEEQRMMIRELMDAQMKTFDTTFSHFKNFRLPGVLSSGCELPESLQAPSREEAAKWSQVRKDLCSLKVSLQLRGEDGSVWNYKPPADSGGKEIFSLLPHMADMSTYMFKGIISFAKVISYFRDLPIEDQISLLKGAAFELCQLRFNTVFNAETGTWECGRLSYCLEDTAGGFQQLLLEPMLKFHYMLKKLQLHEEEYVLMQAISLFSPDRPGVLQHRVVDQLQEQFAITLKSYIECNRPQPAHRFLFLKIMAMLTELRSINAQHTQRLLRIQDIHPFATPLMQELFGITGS
Myc proto-oncogene protein (Homo sapiens), sequence (P01106 whole entry, looked up, the tested form may be a part): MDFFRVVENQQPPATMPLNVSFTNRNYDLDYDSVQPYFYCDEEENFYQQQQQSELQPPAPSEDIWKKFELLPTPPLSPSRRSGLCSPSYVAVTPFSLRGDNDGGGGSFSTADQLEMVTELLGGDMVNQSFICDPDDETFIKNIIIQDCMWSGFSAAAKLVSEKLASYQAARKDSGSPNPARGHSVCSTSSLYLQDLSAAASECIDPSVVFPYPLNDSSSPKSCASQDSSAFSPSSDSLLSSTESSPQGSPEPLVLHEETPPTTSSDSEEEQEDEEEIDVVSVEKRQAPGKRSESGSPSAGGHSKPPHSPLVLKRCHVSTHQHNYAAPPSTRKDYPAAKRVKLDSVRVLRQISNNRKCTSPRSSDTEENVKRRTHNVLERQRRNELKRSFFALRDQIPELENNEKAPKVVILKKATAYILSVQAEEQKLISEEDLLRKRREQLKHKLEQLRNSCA
Cellular tumor antigen p53 (Homo sapiens), sequence (P04637 whole entry, looked up): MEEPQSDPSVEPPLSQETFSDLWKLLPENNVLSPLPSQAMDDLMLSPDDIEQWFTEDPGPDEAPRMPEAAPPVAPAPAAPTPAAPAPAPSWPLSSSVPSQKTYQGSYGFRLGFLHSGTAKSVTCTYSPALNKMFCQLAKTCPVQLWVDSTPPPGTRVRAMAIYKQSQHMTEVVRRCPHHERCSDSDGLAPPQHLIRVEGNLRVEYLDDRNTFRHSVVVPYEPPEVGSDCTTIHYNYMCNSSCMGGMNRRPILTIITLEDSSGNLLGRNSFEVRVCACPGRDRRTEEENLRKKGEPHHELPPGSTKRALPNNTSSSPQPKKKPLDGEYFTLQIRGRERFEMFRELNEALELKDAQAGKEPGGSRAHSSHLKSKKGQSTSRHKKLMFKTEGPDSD
human Peroxisome Proliferator-activated Receptor alpha (PPARa), PPARA (gene 5465), sequence (Q07869 whole entry, looked up, the tested form may be a part): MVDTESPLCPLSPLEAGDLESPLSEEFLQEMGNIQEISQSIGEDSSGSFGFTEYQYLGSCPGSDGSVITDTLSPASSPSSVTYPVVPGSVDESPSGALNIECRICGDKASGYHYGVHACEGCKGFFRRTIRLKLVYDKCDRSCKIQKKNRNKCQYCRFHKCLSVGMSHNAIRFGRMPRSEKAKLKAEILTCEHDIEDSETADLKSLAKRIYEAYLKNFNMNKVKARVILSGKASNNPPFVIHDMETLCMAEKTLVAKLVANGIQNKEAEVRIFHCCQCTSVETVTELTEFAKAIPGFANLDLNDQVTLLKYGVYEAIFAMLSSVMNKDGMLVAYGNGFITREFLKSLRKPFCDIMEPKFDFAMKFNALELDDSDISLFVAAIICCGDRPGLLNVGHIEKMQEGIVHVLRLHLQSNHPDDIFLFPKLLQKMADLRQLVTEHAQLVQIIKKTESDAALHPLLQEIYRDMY
human Peroxisome Proliferator-activated Receptor delta (PPARd), PPARD (gene 5467), sequence (Q03181 whole entry, looked up, the tested form may be a part): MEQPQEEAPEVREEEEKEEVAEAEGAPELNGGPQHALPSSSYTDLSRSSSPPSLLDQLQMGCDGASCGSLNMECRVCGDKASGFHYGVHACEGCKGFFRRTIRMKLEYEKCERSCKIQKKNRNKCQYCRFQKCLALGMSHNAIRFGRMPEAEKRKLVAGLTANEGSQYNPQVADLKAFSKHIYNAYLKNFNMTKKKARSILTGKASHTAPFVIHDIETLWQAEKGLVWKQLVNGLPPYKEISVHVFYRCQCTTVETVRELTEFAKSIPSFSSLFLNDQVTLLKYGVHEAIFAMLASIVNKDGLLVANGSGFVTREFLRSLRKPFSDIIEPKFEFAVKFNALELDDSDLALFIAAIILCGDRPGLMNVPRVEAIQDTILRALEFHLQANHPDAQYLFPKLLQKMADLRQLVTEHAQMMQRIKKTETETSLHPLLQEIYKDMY
Retinoic acid receptor alpha (Homo sapiens), sequence (P10276 whole entry, looked up, the tested form may be a part): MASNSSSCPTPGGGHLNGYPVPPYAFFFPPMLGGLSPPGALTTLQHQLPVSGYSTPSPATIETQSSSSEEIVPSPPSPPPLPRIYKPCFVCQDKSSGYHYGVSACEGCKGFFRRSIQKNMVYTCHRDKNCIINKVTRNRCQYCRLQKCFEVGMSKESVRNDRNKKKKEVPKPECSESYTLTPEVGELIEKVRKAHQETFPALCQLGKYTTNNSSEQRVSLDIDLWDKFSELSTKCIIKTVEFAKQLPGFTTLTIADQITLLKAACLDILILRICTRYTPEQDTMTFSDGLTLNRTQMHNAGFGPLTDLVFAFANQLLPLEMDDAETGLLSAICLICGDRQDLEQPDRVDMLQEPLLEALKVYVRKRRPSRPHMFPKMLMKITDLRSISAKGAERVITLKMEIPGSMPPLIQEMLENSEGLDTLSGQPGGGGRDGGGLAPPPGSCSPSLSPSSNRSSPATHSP
human Retinoic Acid Receptor gamma (RARg), RARG (gene 5916), sequence (P13631 whole entry, looked up, the tested form may be a part): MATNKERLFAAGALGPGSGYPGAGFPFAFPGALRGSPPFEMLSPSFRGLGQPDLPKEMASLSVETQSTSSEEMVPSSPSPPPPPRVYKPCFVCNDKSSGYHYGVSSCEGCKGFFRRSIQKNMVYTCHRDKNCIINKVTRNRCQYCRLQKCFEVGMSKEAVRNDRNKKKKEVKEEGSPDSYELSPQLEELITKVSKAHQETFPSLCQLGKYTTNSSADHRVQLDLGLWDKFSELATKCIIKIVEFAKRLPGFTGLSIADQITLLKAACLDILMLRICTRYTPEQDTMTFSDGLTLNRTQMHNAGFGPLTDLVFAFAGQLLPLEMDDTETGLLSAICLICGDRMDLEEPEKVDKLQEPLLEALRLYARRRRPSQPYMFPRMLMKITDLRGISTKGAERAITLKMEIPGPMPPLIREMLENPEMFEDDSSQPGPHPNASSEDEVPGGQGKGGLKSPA
human RAR-related Orphan Receptor gamma (RORg), RORC (gene 6097), sequence (P51449 whole entry, looked up, the tested form may be a part): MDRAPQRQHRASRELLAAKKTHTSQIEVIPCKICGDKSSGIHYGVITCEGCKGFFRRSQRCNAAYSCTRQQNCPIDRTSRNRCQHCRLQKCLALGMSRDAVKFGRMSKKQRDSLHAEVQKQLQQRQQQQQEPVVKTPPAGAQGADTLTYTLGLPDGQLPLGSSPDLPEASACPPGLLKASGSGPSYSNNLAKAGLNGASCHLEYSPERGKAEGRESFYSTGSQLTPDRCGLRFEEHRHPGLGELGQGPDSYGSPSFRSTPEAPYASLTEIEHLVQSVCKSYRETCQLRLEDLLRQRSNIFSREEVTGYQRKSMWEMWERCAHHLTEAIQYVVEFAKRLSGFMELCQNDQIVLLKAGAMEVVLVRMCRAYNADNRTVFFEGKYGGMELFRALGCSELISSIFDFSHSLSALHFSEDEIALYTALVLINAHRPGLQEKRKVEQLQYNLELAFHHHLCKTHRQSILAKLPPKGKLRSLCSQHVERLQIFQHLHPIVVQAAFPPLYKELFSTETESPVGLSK
Peroxisome proliferator-activated receptor gamma (Homo sapiens), sequence (P37231 whole entry, looked up): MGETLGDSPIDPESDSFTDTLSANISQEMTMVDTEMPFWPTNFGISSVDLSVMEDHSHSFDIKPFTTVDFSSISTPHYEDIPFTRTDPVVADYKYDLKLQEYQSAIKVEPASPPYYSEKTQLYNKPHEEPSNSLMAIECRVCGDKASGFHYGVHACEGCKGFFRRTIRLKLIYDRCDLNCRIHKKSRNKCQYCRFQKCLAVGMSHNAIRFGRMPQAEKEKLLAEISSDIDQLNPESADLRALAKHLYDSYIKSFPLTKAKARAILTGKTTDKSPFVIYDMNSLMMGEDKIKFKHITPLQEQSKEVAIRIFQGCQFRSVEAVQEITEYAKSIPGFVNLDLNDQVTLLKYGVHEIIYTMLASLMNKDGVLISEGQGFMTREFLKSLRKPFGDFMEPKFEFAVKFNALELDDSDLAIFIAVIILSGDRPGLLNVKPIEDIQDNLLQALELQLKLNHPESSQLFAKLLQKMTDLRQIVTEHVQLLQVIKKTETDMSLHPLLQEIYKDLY
human RAR-related Orphan Receptor beta (RORb), RORB (gene 6096), sequence (Q92753 whole entry, looked up, the tested form may be a part): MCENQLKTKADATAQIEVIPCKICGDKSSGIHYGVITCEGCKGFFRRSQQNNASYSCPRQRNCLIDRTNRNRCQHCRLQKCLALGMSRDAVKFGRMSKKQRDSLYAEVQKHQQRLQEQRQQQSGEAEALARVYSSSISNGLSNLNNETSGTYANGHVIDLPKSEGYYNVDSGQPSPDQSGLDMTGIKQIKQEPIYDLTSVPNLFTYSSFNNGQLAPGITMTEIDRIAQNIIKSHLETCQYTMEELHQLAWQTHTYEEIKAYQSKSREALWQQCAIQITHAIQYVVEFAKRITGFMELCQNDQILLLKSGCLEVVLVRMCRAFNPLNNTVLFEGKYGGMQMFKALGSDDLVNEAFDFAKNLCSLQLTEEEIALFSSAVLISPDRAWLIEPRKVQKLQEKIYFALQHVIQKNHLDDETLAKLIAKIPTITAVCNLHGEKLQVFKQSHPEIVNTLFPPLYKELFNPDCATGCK

As to `Nc1ccc(N)c(Cl)c1`, the AC50 in experiment [1] was 46.6 µM (active); in experiment [2] it was 33.4 µM (active); in [3], 4.45 µM (active); in experiment [5] it was 33.4 µM (active); in experiment [7], 7.54 µM (active) and 7.95 µM (active); in experiment [8], 20 µM (active) and 15.1 µM (active). The concentration at half-maximal activity (AC50) was 68 µM (active) in [10]; 13.1 µM (active) and 16.2 µM (active) in experiment [13]; 4.08 µM (active) in experiment [14]. Also, the molecule was called inactive in [4], in experiment [6], in [9], in experiment [11], in [12] and in experiment [15].

Consider `CC1OC1C1CCC2(C)OC2C1` (stereo not drawn), for which the molecule was classed as inactive in experiment [1], in experiment [2], in experiment [4], in [5], in experiment [6] and in experiment [7]. Also, the outcome in [8], in [11], in [12], in [13] and in [16] was inactive. For the same molecule, the figures for the half-maximal activity concentration (AC50) in experiment [3] and in [14] were 100 µM (active) and 23.4 µM (active), respectively.

Take `CC(C)=CCCC(C)C=O` (stereo not drawn): the call in experiment [1], in [2], in experiment [3], in experiment [4], in experiment [5] and in experiment [9] was inactive. The molecule was classed as inactive in [10] and in experiment [17]. For the same molecule, the AC50 in [14] is 7.95 µM (active).

For the molecule `C=CC(=O)OCCOC(=O)C=C`, the outcome in [1], in [2], in [3], in experiment [9], in experiment [10] and in experiment [18] was inactive. Besides, the molecule was called inactive in experiment [14], in experiment [15] and in experiment [19]. The values for the AC50 in experiment [4] and in experiment [5] were 26.3 µM (active) and 48 µM (active), respectively.
